KinaseGlo FLuc: counter-screen: inhibitors of Kinase-Glo firefly luciferase. Q27757. Kinase-Glo luciferase, ATP luminescence, 8 min. Potency, µM (doses to about 38.3 µM), without a hit: at the highest dose activity change, negative = inhibition, most hits filed as inhibitors. actives 0.28% (n = 200,000). AID 1379; active = well fitted curve in the direction sought with a large enough effect; inconclusive = small, poorly fitted or top-dose-only effect, or another doubt; inactive = no such curve, though single readings can be large; an effect the other way counts as inactive or inconclusive; note: nearly all actives have a fitted effect of over 60% in size
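Compounds were added to a substrate mix at pH 7.2 (50 mM imidazole, 10 uM ATP, within the enzyme's linear range), followed by Kinase-Glo detection reagent; luminescence was measured after 8 minutes at ambient temperature.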
Lamin A splicing: modulators of lamin A splicing | HeLa LMNA splicing GFP/RFP minigene ratio, 48 h | Potency, µM (doses to about 46.1 µM), for inactives: at the highest dose ratio change, negative = inhibition, hits mostly inhibitors | actives 0.01% (n = 200,000); active = well fitted inhibition curve with a large enough effect in the signal ratio, with a control signal flat, not every such curve was filed as active; inconclusive = small, poorly fitted or top-dose-only effect, or effect the other way, or a change in a side signal; the % refers to the signal ratio
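Read-out is the ratio of GFP to DsRed2 object intensity, acquired by 488 nm laser-scanning cytometry on HeLa lamin A-EGFP minigene reporter cells. Compound incubation 48 hrs at 37 °C in Opti-MEM with 2% FBS; DMSO 0.5% final.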
HPGD inh: blocks human HPGD enzyme activity; P15428; purified HPGD, NADH fluorescence kinetic, PGE2 substrate; Potency, µM, for inactives: top-dose activity change, negative = inhibition, usual class: inhibitors; actives 4.3% (n = 150,000)
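NADH formation kinetics: reaction with 30 uM PGE2 and 1 mM NAD+ (final), 20 nM enzyme, Tris-HCl pH 8 with Tween 20, after 15 min compound preincubation at room temperature. Fluorescence change, last versus first of five reads.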
ALDH1A1 inh: ALDH1A1 (human) enzyme inhibition. AID 1030. actives 7.3% (n = 220,000). Potency, µM (doses to about 75.3 µM), for inactives: at the highest dose activity, negative = inhibition, actives largely listed as inhibitors. P00352. Purified ALDH1A1, NADH fluorescence, propionaldehyde substrate;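 note: plate controls were no enzyme wells and a reference inhibitor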
Target sequence (P00352 whole entry, looked up): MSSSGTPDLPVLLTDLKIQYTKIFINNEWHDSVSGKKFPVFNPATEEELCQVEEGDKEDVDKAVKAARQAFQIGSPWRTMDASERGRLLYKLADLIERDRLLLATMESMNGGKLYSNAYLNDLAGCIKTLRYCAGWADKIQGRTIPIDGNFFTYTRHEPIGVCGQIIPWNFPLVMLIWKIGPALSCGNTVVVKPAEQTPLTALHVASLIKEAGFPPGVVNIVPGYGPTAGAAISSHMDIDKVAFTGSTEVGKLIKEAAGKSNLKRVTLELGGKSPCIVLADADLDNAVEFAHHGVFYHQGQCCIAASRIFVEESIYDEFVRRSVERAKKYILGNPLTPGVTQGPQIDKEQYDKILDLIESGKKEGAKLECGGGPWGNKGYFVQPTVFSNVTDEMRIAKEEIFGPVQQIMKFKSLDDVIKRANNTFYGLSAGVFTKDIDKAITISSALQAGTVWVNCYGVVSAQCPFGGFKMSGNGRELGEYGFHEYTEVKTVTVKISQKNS
IMPase Li inh: cell-permeable IMPase inhibitors with lithium potentiation. Potency, µM (doses to about 59.4 µM), for inactives: top-dose activity, negative = IMPase inhibition, actives largely listed as inhibitors. AID 1457. CHO-M1 cells, IP1 TR-FRET (IP-One), carbachol + lithium. actives 0.35% (n = 210,000); active = well fitted curve in the direction sought with a large enough effect; inconclusive = small, poorly fitted or top-dose-only effect, or another doubt; inactive = no such curve, though single readings can be large; an effect the other way counts as inactive or inconclusive;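 note: IP1 builds up when IMPase is blocked and the TR-FRET signal falls; plate controls were basal vehicle for no effect and high inhibitor control for full effect; nearly all actives have a fitted effect of over 50% in size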
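IP1 accumulation measured by competitive TR-FRET in lysed CHO-M1 cells after 30 min compound exposure at 37C, with a small lithium addition to potentiate weak responses. Hill-equation AC50 from ratio and donor-channel data.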
* hit, by the source's call; [ ] = another dose, or the depositor's remark. Hits are enriched below; roughly 9% of the tested compounds scored in any of these assays. Unless noted, calls come from the whole dose curve; as a rule, active = well fitted inhibition curve with a large enough effect (not every such curve was filed as active); inconclusive = small, poorly fitted or top-dose-only effect, or another doubt; inactive = no such curve, though single readings can be large or run the other way. Unless noted, % is set by controls: 0 for no effect and ±100 for the full control effect; potency is the fitted concentration of half-maximal effect.

`COc1ccc2c(c1)c(C(=O)CNc1nc(C)cs1)c(C)n2C` gave KinaseGlo FLuc 9%, Lamin A splicing 0%, HPGD inh -20%, ALDH1A1 inh inconclusive and IMPase Li inh -10%[38.3 µM].
Screening O=c1[nH]ncc2c3ccccc3n(Cc3ccccc3F)c12 returned KinaseGlo FLuc -2%, Lamin A splicing -8%, HPGD inh -12%, ALDH1A1 inh -49% and IMPase Li inh 10µM*.
COC(=O)C1=C(C)N(Cc2cccnc2)C(=O)/C1=C\c1sccc1C was read as KinaseGlo FLuc -1%, Lamin A splicing -15%[46 µM], ALDH1A1 inh -7% and IMPase Li inh 9%.
Screening CC(=O)NCCNc1ccnc(-c2ccccc2C)n1 returned Lamin A splicing 4%, ALDH1A1 inh inconclusive and IMPase Li inh 2%.
For COc1ccc(N=C2SC(CC(=O)Nc3ccccc3)C(=O)N2CCc2ccccn2)cc1 (centres undefined) the results were KinaseGlo FLuc 0%, Lamin A splicing -4%, HPGD inh -21%, ALDH1A1 inh -1% and IMPase Li inh 13%.
For Fc1ccccc1CSc1nnc(-c2cccnc2)o1 the results were KinaseGlo FLuc -3%, ALDH1A1 inh -2% and IMPase Li inh 6%.
O=C(Nc1ccc(Br)cc1)Nc1nc2c(s1)CCCCCC2 was read as Lamin A splicing -1%[46 µM].
For O=C(c1cnn2c(C(F)F)cc(-c3ccccc3)nc12)N1CCCc2ccccc21 the results were KinaseGlo FLuc -3%, Lamin A splicing 14%, HPGD inh 3%, ALDH1A1 inh 20µM* and IMPase Li inh 49%[38.3 µM].
COc1cc(/C=C/C(=O)c2ccc(C)cc2)ccc1OCC#N was read as KinaseGlo FLuc 2%, Lamin A splicing inconclusive, HPGD inh -28%, ALDH1A1 inh 13µM* and IMPase Li inh 6%.
`O=C(O)c1ccc2c(c1)C(=O)N(c1cccc(C(=O)/C=C/c3ccccc3)c1)C2=O` gave KinaseGlo FLuc -3%, Lamin A splicing inconclusive, ALDH1A1 inh 0.71µM* and IMPase Li inh -3%.
`NC(=O)c1c(NC(=O)C2CCCO2)sc2c1CCCCC2` (centres undefined) gave KinaseGlo FLuc -1%, Lamin A splicing 3%, HPGD inh inconclusive, ALDH1A1 inh 20µM* and IMPase Li inh 5%.
Screening Cc1ccc(S(=O)(=O)N(C)C)cc1NC(=O)C1CCCCC1 returned Lamin A splicing -10%[46 µM] and ALDH1A1 inh -5%.
Screening O=C(c1ccc2c(c1)N(Cc1cccc(Cl)c1)C(=O)c1ccccc1S2(=O)=O)N1CCN(c2cccc(C(F)(F)F)c2)CC1 returned Lamin A splicing 6%[46 µM].
Screening CCc1ccccc1N1C(=O)N(CC(=O)c2ccc(Cl)cc2)c2ccccc2S1(=O)=O returned Lamin A splicing 5%[46 µM].
CCCCC(=O)NCc1ccc(Cl)cc1 was read as KinaseGlo FLuc 4%, Lamin A splicing 2%, HPGD inh 14µM*, ALDH1A1 inh 17% and IMPase Li inh 7%.
Screening CC1CCC(C(=O)O)NC1c1ccc(-c2ccco2)cc1 (centres undefined) returned ALDH1A1 inh 2%[13.5 µM].
For Cc1ccc2cc3cc(C(=O)N4CC(C)CC(C)C4)oc3nc2c1 (centres undefined) the results were KinaseGlo FLuc 0%, Lamin A splicing -7%, HPGD inh 16µM*, ALDH1A1 inh 25µM* and IMPase Li inh 10%.
COC(=O)Cc1c(C)c2ccc(OCC(C)=O)c(C)c2oc1=O was read as KinaseGlo FLuc 0%, Lamin A splicing -10%, HPGD inh inconclusive, ALDH1A1 inh inconclusive and IMPase Li inh 10%[38.3 µM].
`COc1ccc(Cc2nnc(-c3cccc(C)c3)o2)cc1OC` gave KinaseGlo FLuc 3%, Lamin A splicing inconclusive, HPGD inh 18µM*, ALDH1A1 inh -7% and IMPase Li inh 2%.
Screening CN(C(=O)Cn1nnc(-c2cccc(C(F)(F)F)c2)n1)C1CCCCC1 returned KinaseGlo FLuc -1%, Lamin A splicing 10%, HPGD inh -8%, ALDH1A1 inh 35µM* and IMPase Li inh -3%[38.3 µM].
Screening COc1ccc(Br)cc1CNC(=O)CN1CCSc2ccccc21 returned Lamin A splicing -5%[46 µM].
For O=C(NCSc1ccnc(SCNC(=O)c2ccc(F)cc2)n1)c1ccc(F)cc1 the results were KinaseGlo FLuc -1%, Lamin A splicing 7%, HPGD inh 22µM*, ALDH1A1 inh inconclusive and IMPase Li inh 1%.
`CC1(C)CC(c2nc(-c3ccc([N+](=O)[O-])cc3)cs2)CCO1` (centres undefined) gave KinaseGlo FLuc 2%, Lamin A splicing -5%[46 µM], ALDH1A1 inh 16µM* and IMPase Li inh 4%.
Screening CCOC(=O)c1c(NC(=O)CSc2nnc(CNc3ccc(F)cc3)o2)sc(C)c1C returned KinaseGlo FLuc 1%, Lamin A splicing 8%, HPGD inh -20%, ALDH1A1 inh inconclusive and IMPase Li inh 16%[38.3 µM].
Screening Cc1nc(SCC(=O)O)c2oc3ccccc3c2n1 returned KinaseGlo FLuc -1%, Lamin A splicing -11%, HPGD inh 18µM*, ALDH1A1 inh 2% and IMPase Li inh -7%[38.3 µM].
For CC(=O)Nc1ccc(C(=O)Nc2cc(C(F)(F)F)ccc2-n2cnc3ccccc32)cc1 the results were KinaseGlo FLuc 3%, Lamin A splicing inconclusive, HPGD inh 14µM*, ALDH1A1 inh inconclusive and IMPase Li inh 10%.
CCCn1c(C)cc(C(=O)COc2ccc(C)nc2[N+](=O)[O-])c1C was read as Lamin A splicing -10% and ALDH1A1 inh inconclusive.
`C=C1C(=O)O[C@@H]2C3OC3(C)CC/C=C(\C)CC[C@@H]12` (some centres undefined) gave KinaseGlo FLuc 0%, HPGD inh -1%, ALDH1A1 inh -15% and IMPase Li inh 10%.
For COc1ccccc1Cn1c(=O)c2ccccc2n2c(SCC(=O)N3CCCCC3)nnc12 the results were KinaseGlo FLuc -1%, Lamin A splicing -11%, HPGD inh inconclusive, ALDH1A1 inh inconclusive and IMPase Li inh 10µM*.
Screening O=C(c1ccccc1)C(Sc1ncn[nH]1)c1ccccc1 (centres undefined) returned KinaseGlo FLuc -2%, Lamin A splicing -7%, HPGD inh 40µM*, ALDH1A1 inh inconclusive and IMPase Li inh 4%.
Screening Cc1ccc(C)c(-c2nc(Cn3c(=O)cc(-c4ccccc4)c4c(C)nn(C)c43)c(C)o2)c1 returned Lamin A splicing -11%[46 µM].
`CCCCC(=O)OC1CCC2C3CCc4cc(O)ccc4C3CC[C@]12C` (some centres undefined) gave KinaseGlo FLuc -7%, Lamin A splicing inconclusive, HPGD inh -29%, ALDH1A1 inh -6% and IMPase Li inh 18%.

Compound activity as filed in PubChem BioAssay.
